# Test results reported in the supplement of paper PMC8728848.
# The entries come from a sample that favours the strongest signals as a whole.
# B1: Thrombomodulin (Mus musculus) (protein)
# chain: ALAKLQPTGSQCVEHECFALFQGPATFLDASQACQRLQGHLMTVRSSVAADVISLLLSQSSMDLGPWIGLQLPQGCDDPVHLGPLRGFQWVTGDNHTSYSRWARPNDQTAPLCGPLCVTVSTATEAAPGEPAWEEKPCETETQGFLCEFYFTASC
# Legend:
# Assay in all cases: glycan array binding signal (z-score within array); higher = stronger binding
# Conditions in all cases: glycan notation: IUPAC condensed, linker removed
# Fuc(a1-2)Gal(b1-4)Glc6S = biological target: Fuc(a1-2)Gal(b1-4)Glc6S
# Procedure, shortened: (§1)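 Columns mapping to the same glycan were averaged after glycan names were converted to IUPAC-condensed notation. The data come from 3228 arrays in the Consortium for Functional Glycomics database, limited to those with an available protein sequence. Binding is reported as a within-array Z-score averaged across arrays of one protein sequence and across linkers.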
# [1] = biological target: Fuc(a1-2)Gal3S(b1-4)GlcNAc
# Procedure, shortened: as §1
# [2] = biological target: Fuc(a1-2)Gal6S(b1-4)Glc6S
# Procedure, shortened: as §1
# [3] = biological target: Fuc(a1-2)[Gal(a1-3)]Gal(b1-4)GlcNAc(b1-3)[Fuc(a1-2)[Gal(a1-3)]Gal(b1-4)GlcNAc(b1-6)]GalNAc
# Procedure, shortened: as §1
# [4] = biological target: Fuc(a1-3)[Gal(b1-4)]GlcNAc(b1-3)Gal(b1-4)[Fuc(a1-3)]GlcNAc(b1-3)Gal(b1-4)[Fuc(a1-3)]GlcNAc
# Procedure, shortened: as §1
# [5] = biological target: Fuc(a1-3)[Gal3S(b1-4)]GlcNAc6S
# Procedure, shortened: as §1
# Fuc(a1-4)GlcNAc = biological target: Fuc(a1-4)GlcNAc
# Procedure, shortened: as §1
# Gal(a1-3)Gal(b1-3)GlcNAc = biological target: Gal(a1-3)Gal(b1-3)GlcNAc
# Procedure, shortened: as §1
# [6] = biological target: Gal(a1-3)Gal(b1-3)[Fuc(a1-4)]GlcNAc(b1-2)Man(a1-3)[Gal(a1-3)Gal(b1-3)[Fuc(a1-4)]GlcNAc(b1-2)Man(a1-6)]Man(b1-4)GlcNAc(b1-4)GlcNAc
# Procedure, shortened: as §1
# [7] = biological target: Gal(a1-3)Gal(b1-4)[Fuc(a1-3)]GlcNAc(b1-2)Man(a1-3)[Gal(a1-3)Gal(b1-4)[Fuc(a1-3)]GlcNAc(b1-2)Man(a1-6)]Man(b1-4)GlcNAc(b1-4)GlcNAc
# Procedure, shortened: as §1
# [8] = biological target: Gal(a1-3)[Gal(a1-4)]Gal(b1-4)GlcNAc
# Procedure, shortened: as §1
# [9] = biological target: Gal(b1-3)GalNAc(b1-3)Gal(a1-4)Gal(b1-4)Glc
# Procedure, shortened: as §1
# [10] = biological target: Gal(b1-3)GlcNAc(b1-3)Gal(b1-3)GlcNAc
# Procedure, shortened: as §1
# [11] = biological target: Gal(b1-3)GlcNAc(b1-3)Gal(b1-4)GlcNAc(b1-2)Man(a1-3)[Gal(b1-3)GlcNAc(b1-3)Gal(b1-4)GlcNAc(b1-2)Man(a1-6)]Man(b1-4)GlcNAc(b1-4)GlcNAc
# Procedure, shortened: as §1
# [12] = biological target: Gal(b1-3)GlcNAc(b1-3)Gal(b1-4)GlcNAc(b1-6)[Gal(b1-3)GlcNAc(b1-3)]Gal(b1-4)Glc
# Procedure, shortened: as §1
# [13] = biological target: Gal(b1-3)GlcNAc(b1-6)[Gal(b1-3)]GalNAc
# Procedure, shortened: as §1
# [14] = biological target: Gal(b1-3)[Fuc(a1-4)]GlcNAc(b1-2)Man(a1-3)[Gal(b1-3)[Fuc(a1-4)]GlcNAc(b1-2)Man(a1-6)]Man(b1-4)GlcNAc(b1-4)[Fuc(a1-6)]GlcNAc
# Procedure, shortened: as §1
# [15] = biological target: Gal(b1-4)GlcNAc(b1-2)Man(a1-6)[Man(a1-3)]Man(b1-4)GlcNAc(b1-4)GlcNAc
# Procedure, shortened: as §1
# [16] = biological target: Gal(b1-4)GlcNAc(b1-3)Gal(b1-4)GlcNAc(b1-2)Man(a1-3)[Gal(b1-4)GlcNAc(b1-3)Gal(b1-4)GlcNAc(b1-2)Man(a1-6)]Man(b1-4)GlcNAc(b1-4)GlcNAc
# Procedure, shortened: as §1
# [17] = biological target: Gal(b1-4)GlcNAc(b1-3)Gal(b1-4)GlcNAc(b1-2)[Gal(b1-4)GlcNAc(b1-3)Gal(b1-4)GlcNAc(b1-6)]Man(a1-6)[Gal(b1-4)GlcNAc(b1-3)Gal(b1-4)GlcNAc(b1-2)Man(a1-3)]Man(b1-4)GlcNAc(b1-4)[Fuc(a1-6)]GlcNAc
# Procedure, shortened: as §1
# [18] = biological target: Gal(b1-4)GlcNAc(b1-3)Gal(b1-4)[Fuc(a1-3)]GlcNAc(b1-3)Gal(b1-4)[Fuc(a1-3)]GlcNAc
# Procedure, shortened: as §1
# [19] = biological target: Gal(b1-4)GlcNAc(b1-3)[GlcNAc(b1-6)]Gal(b1-4)GlcNAc
# Procedure, shortened: as §1
# [20] = biological target: Gal(b1-4)GlcNAc(b1-6)Gal(b1-4)GlcNAc
# Procedure, shortened: as §1
# [21] = biological target: Gal(b1-4)GlcNAc(b1-6)[Gal(b1-3)]GalNAc
# Procedure, shortened: as §1
# Gal3S(b1-3)GlcNAc = biological target: Gal3S(b1-3)GlcNAc
# Procedure, shortened: as §1
# [22] = biological target: Gal3S(b1-4)[Fuc(a1-3)]Glc6S
# Procedure, shortened: as §1
# GalNAc(a1-3)Gal = biological target: GalNAc(a1-3)Gal
# Procedure, shortened: as §1
# GalNAc(b1-3)GlcNAc = biological target: GalNAc(b1-3)GlcNAc
# Procedure, shortened: as §1
# GalNAc(b1-4)GlcNAc = biological target: GalNAc(b1-4)GlcNAc
# Procedure, shortened: as §1
# GalNAc6S(b1-4)GlcNAc = biological target: GalNAc6S(b1-4)GlcNAc
# Procedure, shortened: as §1
binder,measurement,setting,value
B1,glycan array binding signal (z-score),Fuc(a1-2)Gal(b1-4)Glc6S,0.107
same,glycan array binding signal (z-score),[1],-0.236
same,glycan array binding signal (z-score),[2],-0.056
same,glycan array binding signal (z-score),[3],5.4
same,glycan array binding signal (z-score),[4],-0.183
same,glycan array binding signal (z-score),[5],-0.172
same,glycan array binding signal (z-score),Fuc(a1-4)GlcNAc,3.52
same,glycan array binding signal (z-score),Gal(a1-3)Gal(b1-3)GlcNAc,4.59
same,glycan array binding signal (z-score),[6],0.179
same,glycan array binding signal (z-score),[7],0.955
same,glycan array binding signal (z-score),[8],0.213
same,glycan array binding signal (z-score),[9],-0.277
same,glycan array binding signal (z-score),[10],0.083
same,glycan array binding signal (z-score),[11],-0.022
same,glycan array binding signal (z-score),[12],0.148
same,glycan array binding signal (z-score),[13],-0.267
same,glycan array binding signal (z-score),[14],0.595
same,glycan array binding signal (z-score),[15],0.088
same,glycan array binding signal (z-score),[16],1.25
same,glycan array binding signal (z-score),[17],0.053
same,glycan array binding signal (z-score),[18],0.126
same,glycan array binding signal (z-score),[19],-0.029
same,glycan array binding signal (z-score),[20],-0.219
same,glycan array binding signal (z-score),[21],-0.326
same,glycan array binding signal (z-score),Gal3S(b1-3)GlcNAc,-0.007
same,glycan array binding signal (z-score),[22],0.12
same,glycan array binding signal (z-score),GalNAc(a1-3)Gal,0.15
same,glycan array binding signal (z-score),GalNAc(b1-3)GlcNAc,-0.37
same,glycan array binding signal (z-score),GalNAc(b1-4)GlcNAc,0.33
same,glycan array binding signal (z-score),GalNAc6S(b1-4)GlcNAc,-0.071
